# The entries come from a sample that favours hits as a whole.
# PNC inhibitor = High Content Assay for Compounds that inhibit the Assembly of the Perinucleolar Compartment. PC3M PTB-GFP, PNC prevalence imaging, 16 h; active compounds read low. activity change (PNC), negative = inhibition, % at 10 µM. 3.1% of 140,000 active. AID 2417, 2010;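 active means readout at or below -70, meaning at least 70% loss of cells showing the perinucleolar compartment, a nuclear body marking cancer cells; inconclusive means readout between -30 and a set limit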
#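 Read-out is percentage of cells bearing a perinucleolar compartment, from automated 20x imaging of fixed, Hoechst-stained PC3M PTB-GFP cells. Cells were seeded 4 h, then exposed 16 h to compound (23 nl of library stock) in duplicate plates.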
# IMPase cell inh = qHTS Assay for Identifying the Cell-Membrane Permeable IMPase Inhibitors | inhibition (IP1 accumulation), % at 46.1 µM | Inositol monophosphatase 1 (Rattus norvegicus), P97697 | CHO-M1 cells, IP1 accumulation, HTRF TR-FRET ratio | 120,000 tested, under 10 active; active means well fitted curve in the direction sought with a large enough effect in the signal ratio, not every such curve was filed as active; inconclusive means small, poorly fitted or top-dose-only effect, or a change in a side signal; inactive means no such curve, though single readings can be large or run the other way; the % refers to the signal ratio;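 further: cells stimulated with carbachol in lithium chloride buffer; higher means more IMPase inhibition seen as more IP1 and lower FRET ratio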
# Target sequence (P97697 whole entry, looked up): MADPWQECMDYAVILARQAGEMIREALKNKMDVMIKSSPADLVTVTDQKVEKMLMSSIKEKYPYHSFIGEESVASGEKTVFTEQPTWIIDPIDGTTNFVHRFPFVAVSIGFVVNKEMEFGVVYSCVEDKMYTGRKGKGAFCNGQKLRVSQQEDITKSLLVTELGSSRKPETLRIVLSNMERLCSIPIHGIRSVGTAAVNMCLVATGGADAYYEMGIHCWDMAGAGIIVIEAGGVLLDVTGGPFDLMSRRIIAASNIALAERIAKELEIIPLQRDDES
#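 Elevated IP1 in lysates lowers TR-FRET signal (665/620 ratio and 620 channel reported). Cells were CHO-M1, given carbachol (50 uM as added) plus 50mM LiCl, pH 7.4, 30 min, 37C; compounds titrated up to 46 uM; AC50 by Hill equation.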
# Lamin A splicing = qHTS Assay for Modulators of Lamin A Splicing; HeLa LMNA splicing GFP/RFP minigene ratio, 48 h; Potency, µM (top dose mostly 46.1 µM), usual class: inhibitors; 0.01% of 200,000 active; AID 1487, 2009; active means well fitted inhibition curve with a large enough effect in the signal ratio, with a control signal flat, not every such curve was filed as active; inconclusive means small, poorly fitted or top-dose-only effect, or effect the other way, or a change in a side signal; the % refers to the signal ratio
#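 S3 HeLa cells stably expressing lamin A-EGFP splicing minigene plus DsRed2, 600 cells/well, 48 h compound exposure at 37C. Laser-scanning cytometry; analysed as GFP (500-530 nm)/RFP (575-640 nm) total intensity ratio; 0.5% DMSO vehicle.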
# Numbers stand for hits; . = inactive; ? = inconclusive; / = no result shown; [ ] = another dose, or the depositor's remark.
SMILES,PNC inhibitor,IMPase cell inh,Lamin A splicing
O=C(CN1C(=O)C2(SCC(=O)N2c2cccc(F)c2)c2ccccc21)NCCc1ccccc1 (stereo not given),/,/,.
O=C(CSc1nc2c([nH]c3ccccc32)c(=O)n1-c1cccc(Cl)c1)NCC1CCCO1 (stereo not given),/,/,.
CCC(C)NC(=O)C1CCCCN1S(=O)(=O)c1ccc(F)cc1 (stereo not given),?,.,.
CC(=O)c1cc(-c2ccc(F)cc2)n(CC(=O)NC(C)c2ccccc2)c1C (stereo not given),/,/,.
Cc1cc(C=C2C(=O)c3ccccc3C2=O)c(C)n1-c1ccc(Cl)cc1,.,.,.
CN(C)c1ccc(-c2cc(Nc3ccc(F)cc3)ncn2)cc1,/,/,.
COc1cccc2c1C(=O)c1c(O)c3c(c(O)c1C2=O)C[C@](O)(C(=O)CO)C[C@H]3O[C@@H]1C[C@H](N)[C@H](O)[C@H](C)O1,/,.,?
COc1cc(OC)c(NC(C)C(=O)N2CCCC2)cc1Cl (stereo not given),/,/,.
CN(C)C(=O)c1ccc2c(c1)N(CC(=O)NCc1ccccc1Cl)C(=O)C1CCCCN21 (stereo not given),/,/,.
Cn1ncc([N+](=O)[O-])c1C(=O)Nc1ccc(-c2nc3ccccc3[nH]2)cc1,.,.,.
COC(=O)c1ccc2nc(NC(=O)C(C)C)sc2c1,/,/,.[9.22 µM]
CCOc1ccc(NC(=S)Nc2ccc(OCC)cc2)cc1,/,/,.
CCCCCCNC(=O)c1c[nH]c2ccc(S(=O)(=O)N(C)c3ccc(C(C)C)cc3)cc2c1=O,/,/,.
CCCn1c2ccccc2c2cnn(CC(=O)NCCc3ccc(S(N)(=O)=O)cc3)c(=O)c21,/,/,.
O=C(NC(=S)Nc1ccccn1)c1ccc([N+](=O)[O-])cc1,-85,/,.
CN(C(=O)c1ccc2c(=O)n3c(nc2c1)CCCCC3)c1ccccc1,-100,.,.
Cc1cc(=O)[nH]c2nnc(SCc3ccc(Cl)cc3)n12,/,/,.
CCC(C)(C)n1nnnc1C(c1ccc(C)cc1)N1CCC(C)CC1 (stereo not given),?,.,.
C[C@H](NS(=O)(=O)c1ccccc1F)C(=O)OCC(=O)N1CCc2ccccc21,-93,.,.
COc1ccc(CCNC(=O)CSc2nnc(Cc3csc(N)n3)n2C)cc1OC,-95,.,.
CCNC(=O)C1CN(S(=O)(=O)c2ccccc2)CCN1S(=O)(=O)c1ccccc1 (stereo not given),.,.,.
CCOc1cc(CNC(=O)C(NS(=O)(=O)c2cccs2)C(C)C)cc(OCC)c1OCC (stereo not given),/,/,.
Cc1ccc(C2CC2C(=O)NNC(=S)Nc2ccc(Cl)cc2)cc1 (stereo not given),-97,.,?
CCC(C)(C)n1nnnc1C(c1ccncc1)N1CCC(C)CC1 (stereo not given),-119,.,.
COc1cc2cc(CN(Cc3cccs3)C(=S)Nc3ccc(C)cc3)c(=O)[nH]c2cc1OC,.,/,?
SMILES,PNC inhibitor,IMPase cell inh,Lamin A splicing
COc1ccc(CCNC(=O)C(CC(C)C)N2Cc3ccccc3C2=O)c(OC)c1OC (stereo not given),/,/,.
Cc1ccc(S(=O)(=O)CCC(=O)OCc2ccc(S(=O)(=O)C(C)C)cc2)cc1,/,/,.
O=c1[nH]c(CCC2CCCC2)nc2ccccc12,.,/,.
CC(=O)c1cccc(NC(=O)c2cc(C)nc3c2c(C)nn3-c2cccc(Cl)c2C)c1,/,/,.
NC[C@@H]1O[C@H](O[C@@H]2[C@H](O[C@@H]3O[C@H](CO)[C@@H](O)[C@@H]3O)[C@@H](O)[C@@H](N)C[C@H]2N)[C@@H](N)[C@H](O)[C@@H]1O,/,.,?
N=c1n(CCN2CCCCC2)c2ccccc2n1CC(O)c1ccc(Cl)c(Cl)c1 (stereo not given),.,.,.
CCOC(=O)C1CCN(C(=O)c2cc3cc4cc(OC)ccc4nc3o2)CC1,.,.,.
CCOc1ccc(NC(=O)c2ccccc2O)cc1,-104,.,?
COc1ccc2nc3oc(C(=O)N4CCCCC4)cc3cc2c1,-100,.,.
CC(C)OC(=O)COc1ccc(-c2ccccc2)cc1,.,.,.
O=C(N1CCCCC1)C1(c2ccccc2)CCOCC1,.,.,?
CCN(CC)C(=O)CSc1nc2cccnc2n1-c1ccccc1OC,.,.,.
CC(C)(C)c1cc(Br)c(O)c(N=Nc2ccc(S(=O)(=O)N3CCOCC3)cc2)c1,/,/,.
C/C(=N\NC(=S)NC1CCCCC1)c1ccccc1,-100,/,?
OC(CNc1nc2ccccc2s1)c1ccccc1 (stereo not given),-82,.,.
CCCS(=O)(=O)n1nc(-c2ccccc2)cc1N,?,.,.
CC(C)N(C(=O)CSc1nnc(CNc2ccc(F)cc2)o1)C(C)C,-100,.,.
O=S(=O)(c1ccc(Cl)cc1)N1CCCC1c1nc2ccccc2s1 (stereo not given),.,.,.
CC(=O)NCCC(=O)Nc1sc2c(c1-c1nc3ccccc3[nH]1)CCCC2,-80,.,.
O=C(CSc1nccn1-c1ccc(F)cc1)Nc1ccc(OC(F)(F)F)cc1,/,/,.
COC(=O)c1ccc2nc(Nc3nc4c(F)cc(F)cc4s3)sc2c1,-100,/,?
CCOC(=O)c1c(O)c(O)c(C(=O)OCC)n1-c1ccccc1,/,/,.
Cc1cc(C)c(S(=O)(=O)NCCS(=O)(=O)N2CCN(c3ccccc3)CC2)c(C)c1,/,/,.
COc1ccc(S(=O)(=O)NC2(C(F)(F)F)N=C(c3ccccc3)NC2=O)cc1 (stereo not given),-113,/,.
O=C(Nc1ccc(S(=O)(=O)N2CCOCC2)cc1)C1COc2ccccc2O1 (stereo not given),?,.,.
SMILES,PNC inhibitor,IMPase cell inh,Lamin A splicing
COCCNc1nc(-c2cccc(NS(C)(=O)=O)c2)nc2ccccc12,/,/,.
O=C(c1cc(NC(=O)C23CC4CC(CC(C4)C2)C3)cc(NC(=O)C23CC4CC(CC(C4)C2)C3)c1)N1CCCCC1,-97,.,?
COCCN(C(=O)Cn1nnc2ccccc21)C(C(=O)NC1CCCCC1)c1ccc(OC)cc1OC (stereo not given),.,.,.
Cc1cc(C)cc(N2CCn3c2nc2c3c(=O)n(C/C=C/c3ccccc3)c(=O)n2C)c1,/,/,.
CCn1cc(C(=O)Nc2ccc(C)c([N+](=O)[O-])c2)cn1,-86.6,/,?
COc1ccc(-n2c(CCc3ccccc3)nnc2SCC(=O)NCc2ccccc2)cc1,-108,.,.
Cc1ccc(S(=O)(=O)N2CCOCC2)cc1C(=O)Nc1c(C)n(C)n(-c2ccccc2)c1=O,-100,.,.
O=C(CCCOc1ccccc1)N1CCCc2ccccc21,.,.,.
c1ccc(C2NCCc3ccccc32)cc1 (stereo not given),/,/,.
N#CC(c1ccncc1)(c1ncc(C(F)(F)F)cc1Cl)N1CCOCC1 (stereo not given),/,/,.
O=C(CSc1nnc(Cc2ccccc2)o1)c1ccccc1,/,/,.
CCN1C/C(=C/c2cccc([N+](=O)[O-])c2)C(=O)/C(=C/c2cccc([N+](=O)[O-])c2)C1,-123,/,?
CCc1nnc(NC(=O)C2CCCCC2)s1,.,.,.
CC1(C)CC(CC(=O)Nc2ccc([N+](=O)[O-])cc2)C(=O)O1 (stereo not given),.,.,.[0.0737 µM]

# High-throughput results deposited in PubChem BioAssay by National Center for Advancing Translational Sciences (NCATS).
